According to PubChem BioAssay (NCATS):
Results filed as inconclusive are left out. Active and inactive are the calls of the source. Unless noted, the call rests on the fitted dose curve; in most records, active means well fitted curve in the direction sought with a large enough effect; inconclusive means small, poorly fitted or top-dose-only effect, or another doubt; inactive means no such curve, though single readings can be large; an effect the other way counts as inactive or inconclusive.

Tests used:
[1] = target: Peroxisome proliferator-activated receptor gamma (Homo sapiens) (UniProt P37231); experiment: qHTS assay for small molecule agonists of peroxisome proliferator-activated receptor gamma signaling (AID 588536; active means well fitted curve in the direction sought with a large enough effect in the signal ratio, with a control signal flat, not every such curve was filed as active; the % refers to the signal ratio;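 further: 0% = DMSO basal wells and 100% = rosiglitazone at 2 µM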)
Peroxisome proliferator-activated receptor gamma (Homo sapiens), sequence (P37231 whole entry, looked up): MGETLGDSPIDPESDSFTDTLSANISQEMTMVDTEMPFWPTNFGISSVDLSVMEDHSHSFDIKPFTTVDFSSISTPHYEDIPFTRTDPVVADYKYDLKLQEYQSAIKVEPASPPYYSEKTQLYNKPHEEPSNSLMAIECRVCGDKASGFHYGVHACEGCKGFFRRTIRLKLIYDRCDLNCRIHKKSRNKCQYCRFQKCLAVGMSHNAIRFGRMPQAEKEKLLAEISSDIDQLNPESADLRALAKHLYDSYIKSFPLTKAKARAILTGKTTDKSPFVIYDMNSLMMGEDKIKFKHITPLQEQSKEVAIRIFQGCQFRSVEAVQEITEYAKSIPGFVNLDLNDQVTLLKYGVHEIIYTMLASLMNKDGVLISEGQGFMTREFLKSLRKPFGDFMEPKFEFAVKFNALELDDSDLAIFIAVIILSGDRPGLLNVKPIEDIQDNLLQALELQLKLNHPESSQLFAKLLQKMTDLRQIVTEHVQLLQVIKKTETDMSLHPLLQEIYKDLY
Method in brief: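 PPAR-gamma-UAS-bla HEK293 cells in medium with 1% charcoal/dextran-treated FBS were exposed to compounds for 16 h at 37 C. Beta-lactamase activity was read with CCF4 substrate (405 nm excitation, 460/530 nm emission).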

[2] = qHTS assay for small molecule agonists of retinoid X receptor alpha signaling (AID 588544; calls by dose curve;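 on activation: 0% = DMSO basal wells and 100% = reference agonist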); conditions: HEK293T RXRa-UAS-bla, beta-lactamase reporter, 18 h; 530 nm emission
[3] = target: Retinoic acid receptor RXR-alpha (Homo sapiens) (UniProt P19793); experiment: as above
Retinoic acid receptor RXR-alpha (Homo sapiens), sequence (P19793 whole entry, looked up): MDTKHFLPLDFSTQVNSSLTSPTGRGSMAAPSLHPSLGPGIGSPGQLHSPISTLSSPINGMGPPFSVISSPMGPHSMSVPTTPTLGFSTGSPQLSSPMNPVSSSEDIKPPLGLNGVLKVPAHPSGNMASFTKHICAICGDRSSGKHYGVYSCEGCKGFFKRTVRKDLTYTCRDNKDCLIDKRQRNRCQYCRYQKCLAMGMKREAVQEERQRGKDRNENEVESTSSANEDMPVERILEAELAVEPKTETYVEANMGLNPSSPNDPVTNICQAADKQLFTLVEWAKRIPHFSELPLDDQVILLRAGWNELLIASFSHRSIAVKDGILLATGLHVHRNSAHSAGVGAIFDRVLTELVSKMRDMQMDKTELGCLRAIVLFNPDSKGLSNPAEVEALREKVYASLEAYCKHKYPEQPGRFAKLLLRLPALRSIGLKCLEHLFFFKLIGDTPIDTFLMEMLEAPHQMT

[4] = target: Thyroid hormone receptor beta (Homo sapiens) (UniProt P10828); experiment: qHTS assay for small molecule agonists of thyroid hormone receptor beta signaling (AID 588545; calls by dose curve)
Thyroid hormone receptor beta (Homo sapiens), sequence (P10828 whole entry, looked up): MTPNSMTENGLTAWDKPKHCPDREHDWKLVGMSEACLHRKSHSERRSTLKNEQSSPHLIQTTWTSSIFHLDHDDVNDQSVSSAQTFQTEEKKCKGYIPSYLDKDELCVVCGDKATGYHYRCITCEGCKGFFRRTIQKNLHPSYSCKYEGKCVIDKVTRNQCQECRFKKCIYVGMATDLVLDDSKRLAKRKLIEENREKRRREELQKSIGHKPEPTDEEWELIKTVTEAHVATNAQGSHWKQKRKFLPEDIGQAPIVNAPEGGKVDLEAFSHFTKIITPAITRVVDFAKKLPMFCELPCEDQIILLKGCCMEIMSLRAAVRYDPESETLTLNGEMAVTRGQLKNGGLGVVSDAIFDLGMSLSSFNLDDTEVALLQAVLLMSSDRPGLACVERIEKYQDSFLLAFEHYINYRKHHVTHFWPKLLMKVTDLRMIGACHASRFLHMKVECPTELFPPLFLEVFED
Method in brief: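 Agonist-mode beta-lactamase reporter assay, HEK 293 cells, 2% charcoal/dextran FBS; cells plated 4 hrs, compound 18 hrs at 37 C, CCF4 2 hrs RT. Normalized to 10 nM T3 (100%) and DMSO (0%); Hill fit gives EC50, efficacy.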

[5] = qHTS assay for small molecule antagonists of retinoid X receptor alpha signaling (AID 588546; active means well fitted inhibition curve with a large enough effect in the signal ratio, with a control signal flat, not every such curve was filed as active; the % refers to the signal ratio;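 further: cells stimulated with 9-cis-retinoic acid as agonist; on the % scale 0 is the no-effect control and ±100 the full control effect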); conditions: HEK293T RXRa-UAS-bla, beta-lactamase ratio, antagonist mode; measured here: W530 green channel, cytotoxicity proxy
Method in brief: (§1)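 Beta-lactamase reporter inhibition, read as CCF4 fluorescence ratio (ex 405, em 460/530 nm) after 2 h at RT. HEK293T UAS-bla cells, 2500/well, were stimulated with 9-cis-RA at 500 or 100 nM final alongside test compound for 18 h at 37 C.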

[6] = target: Retinoic acid receptor RXR-alpha (Homo sapiens) (UniProt P19793); experiment: as above; conditions: HEK293T RXRa-UAS-bla, beta-lactamase ratio, antagonist mode
Method in brief: as §1

[7] = target: Thyroid hormone receptor beta (Homo sapiens) (UniProt P10828); experiment: qHTS assay for small molecule antagonists of thyroid hormone receptor beta signaling (AID 588547; active means well fitted inhibition curve with a large enough effect in the signal ratio, with a control signal flat, not every such curve was filed as active; the % refers to the signal ratio;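 further: cells stimulated with 0.4 nM T3 agonist during compound exposure; series mostly up to about 77 µM; on the % scale 0 is the no-effect control and ±100 the full control effect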); conditions: TR-UAS-bla HEK293, beta-lactamase ratio, antagonist mode, 18 h
Method in brief: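 TR-UAS-bla GripTite HEK293 cells in 2% charcoal/dextran FBS medium were preincubated 4 h at 37 C, given compound (0.59 nM to 92 uM) plus 0.4 nM T3 (final) for 18 h, then CCF4 for 2 h at RT; Hill fit gave IC50.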

[8] = target: Voltage-gated inwardly rectifying potassium channel KCNH2 (Homo sapiens) (UniProt Q12809); experiment: qHTS Assay for Small Molecule Inhibitors of the Human hERG Channel Activity (AID 588834);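 further: top concentration of the series differs between compounds; on the % scale 0 is the no-effect control and ±100 the full control effect; lower thallium flux fluorescence means stronger hERG block; nearly all actives have a fitted effect of over 50% in size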
Voltage-gated inwardly rectifying potassium channel KCNH2 (Homo sapiens), sequence (Q12809 whole entry, looked up): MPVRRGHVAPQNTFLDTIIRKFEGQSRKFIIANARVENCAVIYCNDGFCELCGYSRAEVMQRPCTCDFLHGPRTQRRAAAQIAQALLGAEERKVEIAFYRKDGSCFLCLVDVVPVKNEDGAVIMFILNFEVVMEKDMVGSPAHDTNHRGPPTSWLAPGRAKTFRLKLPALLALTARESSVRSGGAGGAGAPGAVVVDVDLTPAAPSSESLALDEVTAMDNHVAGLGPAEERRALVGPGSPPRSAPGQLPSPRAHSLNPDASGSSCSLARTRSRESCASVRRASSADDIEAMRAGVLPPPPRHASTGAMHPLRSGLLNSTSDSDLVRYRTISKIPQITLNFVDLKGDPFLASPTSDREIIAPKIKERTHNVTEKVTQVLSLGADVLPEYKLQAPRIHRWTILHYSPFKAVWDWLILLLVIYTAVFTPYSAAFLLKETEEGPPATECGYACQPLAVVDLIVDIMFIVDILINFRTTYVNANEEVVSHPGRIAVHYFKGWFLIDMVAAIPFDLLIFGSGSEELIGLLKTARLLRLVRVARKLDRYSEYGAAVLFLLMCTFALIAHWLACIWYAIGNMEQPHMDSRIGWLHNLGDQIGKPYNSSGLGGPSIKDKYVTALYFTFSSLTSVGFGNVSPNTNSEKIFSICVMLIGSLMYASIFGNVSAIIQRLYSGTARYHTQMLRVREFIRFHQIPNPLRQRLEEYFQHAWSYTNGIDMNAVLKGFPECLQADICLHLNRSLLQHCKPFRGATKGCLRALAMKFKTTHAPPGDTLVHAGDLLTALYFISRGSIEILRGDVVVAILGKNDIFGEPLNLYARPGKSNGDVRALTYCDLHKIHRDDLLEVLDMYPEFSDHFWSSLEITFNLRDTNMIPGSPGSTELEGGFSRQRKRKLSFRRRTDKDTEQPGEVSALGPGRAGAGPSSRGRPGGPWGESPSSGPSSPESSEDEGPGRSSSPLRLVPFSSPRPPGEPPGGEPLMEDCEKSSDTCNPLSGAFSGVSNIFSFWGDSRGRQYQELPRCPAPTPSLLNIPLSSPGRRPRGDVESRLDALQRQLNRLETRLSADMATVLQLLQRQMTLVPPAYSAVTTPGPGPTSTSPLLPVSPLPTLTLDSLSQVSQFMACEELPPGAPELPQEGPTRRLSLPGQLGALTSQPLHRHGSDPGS
Method in brief: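 hERG-BacMam U2OS, 2000 cells/well; 0.7X FluxOR loading 1 hr RT dark; cpd ~10 min 37 °C; stim buffer; FDSS fluorescence 2 min @ 1 s; AC50 Hill fit.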

[9] = qHTS assay for small molecule activators of the p53 signaling pathway (AID 651743; active means well fitted activation curve with a large enough effect in the signal ratio, not every such curve was filed as active; the % refers to the signal ratio; further: series mostly up to about 92 µM; % of control where 0% means no effect); conditions: HCT-116 p53RE-bla, beta-lactamase FRET ratio, 16 h; activation: stronger effect = higher value
Method in brief: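 Cell-based beta-lactamase reporter (p53 response elements, HCT-116 background). After a 5-hour preincubation, cells received compound for 16 hours at 37 C; substrate development ran 2 hours at room temperature.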

[10] = qHTS assay for small molecule activators of the nuclear factor-kappa B (NF-kB) signaling pathway (AID 651749; active means well fitted activation curve with a large enough effect in the signal ratio; the % refers to the signal ratio; further: series mostly up to about 77 µM; % of control where 0% means no effect); conditions: NF-kB-bla ME-180 cells, beta-lactamase FRET ratio, 16 h; stronger effect = higher value
Method in brief: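 Screening used 2,000 ME-180 reporter cells per well exposed to pinned compound (23 nL) or DMSO; after 16 hr at 37C, beta-lactamase expression under NF-kB control was assessed through FRET.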

[11] = qHTS assay for small molecule disruptors of the mitochondrial membrane potential - 1 hr assay (AID 651754; calls by dose curve; further: potency means the concentration at half of the fitted maximal effect; nearly all actives have a fitted effect of over 35% in size)
Method in brief: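 HepG2 cells, attached overnight, were exposed to compound for 1 hr at 37C, then stained 30 min with a potentiometric dye. Ratio of red aggregate (590nm) to green monomer (535nm) fluorescence reports membrane potential; collapse shifts signal toward green.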

[12] = qHTS assay for small molecule disruptors of the mitochondrial membrane potential - 5 hr assay (AID 651755; calls by dose curve; further: potency means the concentration at half of the fitted maximal effect; nearly all actives have a fitted effect of over 40% in size)
Method in brief: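 HepG2 cells, attached overnight at 37C, were exposed to compound or DMSO for 5 hr at 37C, 5% CO2. Mito-MPS dye was then added for 30 min, and fluorescence read at 490/535 nm (monomers) and 540/590 nm (aggregates).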

[13] = target: Tumor necrosis factor (Homo sapiens) (UniProt P01375); experiment: qHTS assay to identify small molecules that stimulate Tumor Necrosis Factor-alpha (TNF-alpha) secretion (AID 651757; active means well fitted curve in the direction sought with a large enough effect in the signal ratio; the % refers to the signal ratio; further: 0% is about no effect)
Tumor necrosis factor (Homo sapiens), sequence (P01375 whole entry, looked up): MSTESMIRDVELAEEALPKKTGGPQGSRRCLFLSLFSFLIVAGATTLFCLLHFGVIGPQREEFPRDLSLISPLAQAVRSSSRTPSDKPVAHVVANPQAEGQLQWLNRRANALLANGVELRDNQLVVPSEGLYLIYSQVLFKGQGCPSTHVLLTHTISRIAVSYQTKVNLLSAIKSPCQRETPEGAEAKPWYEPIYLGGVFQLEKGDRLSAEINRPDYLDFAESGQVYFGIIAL
Method in brief: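 THP-1 cells (3000/well) exposed to compounds 17 hrs at 37 C. Secreted TNF-alpha detected by HTRF with cryptate- and XL665-labeled anti-TNF-alpha antibodies after 3 hr at room temperature.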

[14] = qHTS assay for environmental chemicals that activate the Aryl hydrocarbon Receptor (AhR) signaling pathway (AID 651777); conditions: 1A2-DRE human hepatoma cells, luciferase, 24 h; activation: stronger effect = higher value; further: potency means the concentration at half of the fitted maximal effect; nearly all actives have a fitted effect of over 15% in size
Method in brief: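 Luminescence read-out: One-Glo added for 30 min at RT after 24 hr compound treatment (37 C, 5% CO2) of human hepatoma cells expressing a DRE/CYP1A2 promoter–luciferase reporter; increased signal indicates AhR activation.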

[15] = target: Peroxisome proliferator-activated receptor alpha (Homo sapiens) (UniProt Q07869); experiment: qHTS assay for small molecule agonists of the peroxisome proliferator-activated receptor alpha (PPARalpha) signaling pathway (AID 651778); conditions: PathHunter PPARalpha complementation, chemiluminescence, 6 h; stronger effect = higher value; further: % of control where 0% means no effect
Peroxisome proliferator-activated receptor alpha (Homo sapiens), sequence (Q07869 whole entry, looked up): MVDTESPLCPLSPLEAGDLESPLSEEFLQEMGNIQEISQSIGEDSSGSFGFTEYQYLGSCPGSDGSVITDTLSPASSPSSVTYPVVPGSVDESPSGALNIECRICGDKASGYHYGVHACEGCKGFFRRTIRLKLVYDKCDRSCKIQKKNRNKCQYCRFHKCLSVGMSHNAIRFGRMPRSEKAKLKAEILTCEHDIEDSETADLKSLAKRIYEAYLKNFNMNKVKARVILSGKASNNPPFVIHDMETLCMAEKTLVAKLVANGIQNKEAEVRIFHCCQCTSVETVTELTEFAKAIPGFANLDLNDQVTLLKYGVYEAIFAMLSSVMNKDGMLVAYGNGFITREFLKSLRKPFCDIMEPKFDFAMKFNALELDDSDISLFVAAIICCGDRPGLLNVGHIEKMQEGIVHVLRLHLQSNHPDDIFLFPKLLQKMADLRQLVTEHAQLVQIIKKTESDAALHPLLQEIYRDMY
Method in brief: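 Cells plated at 2,000/well and held overnight at 37 C, 5% CO2, then compound added by pin tool for 6 hr; after PathHunter detection reagent and 60 min at room temperature, chemiluminescence from enzyme complementation was read.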

[16] = target: Nuclear receptor ROR-gamma (Homo sapiens) (UniProt P51449); experiment: qHTS assay for small molecule antagonists of the retinoid-related orphan receptor gamma (ROR-gamma) signaling pathway (AID 651802);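 further: luciferase reporter luminescence driven by ROR response element; series mostly up to about 92 µM; on the % scale 0 is the no-effect control and ±100 the full control effect; nearly all actives have a fitted effect of over 60% in size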
Nuclear receptor ROR-gamma (Homo sapiens), sequence (P51449 whole entry, looked up): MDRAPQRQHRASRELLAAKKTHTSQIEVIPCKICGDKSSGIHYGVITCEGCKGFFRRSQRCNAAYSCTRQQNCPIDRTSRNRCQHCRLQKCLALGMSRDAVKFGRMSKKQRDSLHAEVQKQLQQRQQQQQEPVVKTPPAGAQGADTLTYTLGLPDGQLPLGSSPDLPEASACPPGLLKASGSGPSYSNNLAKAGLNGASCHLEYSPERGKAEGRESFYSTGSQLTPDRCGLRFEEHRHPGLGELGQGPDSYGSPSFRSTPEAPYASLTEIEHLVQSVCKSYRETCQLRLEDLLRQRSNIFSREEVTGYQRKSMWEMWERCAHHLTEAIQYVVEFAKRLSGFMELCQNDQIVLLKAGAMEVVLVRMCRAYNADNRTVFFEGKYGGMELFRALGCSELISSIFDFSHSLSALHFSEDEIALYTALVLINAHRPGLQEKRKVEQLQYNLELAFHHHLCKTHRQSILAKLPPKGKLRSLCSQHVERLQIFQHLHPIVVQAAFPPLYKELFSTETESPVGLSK
Method in brief: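 CHO cells with TET-inducible ROR-gamma and RORE-luciferase reporter, dosed then doxycycline-induced. After 16 h at 37C, One-Glo luminescence read; decreased signal indicates antagonism.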

[17] = qHTS assay for small molecule antagonists of the retinoid-related orphan receptor gamma (ROR-gamma) signaling pathway - cell viability counter screen (AID 720652; active means well fitted curve in the direction sought with a large enough effect in the repeat runs; an effect the other way counts as inactive or inconclusive;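 further: series mostly up to about 92 µM; compound exposure lasted 16 hr before ATP read; on the % scale 0 is the no-effect control and ±100 the full control effect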)
Method in brief: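 CHO cells carrying TET-inducible ROR and RORE-luciferase reporter, plated 5 hr, then dosed with compound plus doxycycline. After 16 hr at 37 C, viability read as intracellular ATP by CellTiter-Glo luminescence.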

[18] = qHTS assay for small molecule agonists of the antioxidant response element (ARE) signaling pathway measured by Nrf2-dependant transcriptional activity - cell viability counter screen (AID 720653; active means well fitted curve in the direction sought with a large enough effect in the repeat runs; an effect the other way counts as inactive or inconclusive; further: on the % scale 0 is the no-effect control and ±100 the full control effect); conditions: ARE-bla HepG2 viability, CellTiter-Glo ATP luminescence, 16 h; stronger effect = lower value
Method in brief: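 ARE-bla HepG2 cells (2,000/well) rested 5 hrs at 37C/5% CO2, then exposed to compounds in DMSO for 16 hrs. Viability was read in the same wells as intracellular ATP by luminescence, 30 min at room temperature after reagent addition.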

[19] = qHTS assay for cell viability of HEK293 cells (AID 743288); conditions: ATP luminescence (CellTiter-Glo), 18 h, stronger effect = lower value; further: on the % scale 0 is the no-effect control and ±100 the full control effect; nearly all actives have a fitted effect of over 50% in size
Method in brief: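 HEK293 parental, 2,000 cells/well; ≥5 h pre-incubation 37 C; pintool compound addition; 18 h, 37 C; CellTiter-Glo 30 min RT; luminescence read.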

[20] = qHTS assay for cell viability of the p53RE-bla HCT-116 cell line (AID 743292); further: on the % scale 0 is the no-effect control and ±100 the full control effect; nearly all actives have a fitted effect of over 55% in size
Method in brief: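 Luminescent ATP quantitation (CellTiter-Glo) served as the viability read-out; reagent was added after 16 h compound exposure at 37 C and read after 30 min at room temperature. Cells: p53RE-bla HCT-116, 4,000 per well.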

[21] = target: Calcium and integrin-binding protein 1 (Homo sapiens) (UniProt Q99828); experiment: Primary qHTS for Identification of Calcium Integrin Binding Protein 1 (CIB1) Competitor (AID 1508620)
Calcium and integrin-binding protein 1 (Homo sapiens), sequence (Q99828 whole entry, looked up): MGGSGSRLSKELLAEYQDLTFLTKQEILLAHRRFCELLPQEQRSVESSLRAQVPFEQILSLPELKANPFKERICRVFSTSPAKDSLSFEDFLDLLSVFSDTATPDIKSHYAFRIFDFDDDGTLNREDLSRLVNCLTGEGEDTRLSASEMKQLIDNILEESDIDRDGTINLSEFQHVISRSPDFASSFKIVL
Method in brief: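 Fluorescence polarization competition: CIB1-GST (1 uM final) preincubated with compound 15 min at room temperature, then FITC-labeled alphaIIb peptide (100 nM final) added for another 15 min. Polarization read at Ex 480/Em 540.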

O=C(Nc1ccccc1)Nc1ccccc1
active: Potency [11] 10.6 µM | Potency [12] 13.3 µM | Potency [14] 12.6 µM
inactive: outcome [1] | outcome [3] | outcome [4] | max response [6] -1.03% | activity change % (negative = inhibition) [7] -2.58% | Potency [8] | activation [9] -2.22% | activation [10] 0.321% | Potency [13] | max response [15] -3.47% | outcome [16] | outcome [17] | max response [18] -0.927% | max response [19] -16.1% | Potency [20] | Potency [21]
-6.23%: max response [2]
-7.85%: max response [5]
